Test [1] is described as follows: qHTS assay to test for compound auto fluorescence at 535 nm (green) in HEK293 cells (AID 720680). On the technique in general: qHTS replaces the single test concentration by a dilution series.
The nature of test [2]: qHTS assay to test for compound auto fluorescence at 460 nm (blue) in HEK293 cell free culture (AID 720681). A digest of the protocol:
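Test compounds were pinned into cell-free culture medium (DMEM with 10% FBS) and fluorescence was read directly at Ex/Em 405/460 nm. Signals were expressed as fluorescence equivalents of triamterene, with DMSO vehicle as control.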

A short description of test [3]: qHTS assay to test for compound auto fluorescence at 590 nm (red) in HEK293 cell free culture (AID 720683). A digest of the protocol: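 Tox21 10K library compounds were pinned into cell-free DMEM with 10% FBS and fluorescence was read at excitation 540 nm. Activity is expressed as Rose Bengal sodium equivalency.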
Test [4] in a line: qHTS assay to test for compound auto fluorescence at 590 nm (red) in HepG2 cell free culture (AID 720684). In short, it runs like this:
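Red fluorescence (540 nm excitation, 590 nm emission) was measured after compound transfer into cell-free MEM supplemented with 10% FBS. Values are equivalencies against Rose Bengal sodium.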

Test [5] can be described thus: qHTS assay to test for compound auto fluorescence at 460 nm (blue) in HepG2 cell free culture (AID 720685). In short, it runs like this:
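Compound (23 nL) or DMSO pinned into cell-free MEM with 10% FBS; blue fluorescence read at 405/460 nm excitation/emission, expressed as auto-fluorescence equivalency to triamterene.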

A short description of test [6]: qHTS assay to test for compound auto fluorescence at 535 nm (green) in HepG2 cell free culture (AID 720686).
A short description of test [7]: qHTS assay to test for compound auto fluorescence at 460 nm (blue) in HepG2 cells (AID 720687). A digest of the protocol: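 Cells (2,000/well in MEM with 10% FBS) attached overnight at 37 C, then were exposed to compound or DMSO for 1 hr at 37 C, 5% CO2. Fluorescence read at Ex/Em 405/460 nm, expressed as triamterene-equivalent signal.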
Test [8] deals with Glucocorticoid receptor (Homo sapiens) (UniProt P04150). Nature of the test: qHTS assay to identify small molecule antagonists of the glucocorticoid receptor (GR) signaling pathway (AID 720692; active = well fitted inhibition curve with a large enough effect in the signal ratio in the repeat runs, not every such curve was filed as active; the % refers to the signal ratio; note: potency is the fitted concentration of half-maximal effect). A digest of the protocol: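 HeLa GR-bla cells; cmpd + dex 5 nM final, 18 h 37 C; LiveBLAzer B/G FRET substrate 2 h RT; fluorescence intensity read. Antagonist mode, qHTS.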
A short description of test [9]: qHTS assay to identify small molecule antagonists of the glucocorticoid receptor (GR) signaling pathway - cell viability counter screen (AID 720693). Note: nearly all actives have a fitted effect of over 55% in size.
The nature of test [10]: qHTS assay for identifying genotoxic compounds that show differential cytotoxicity against isogenic chicken DT40 cell lines with known DNA damage response pathways - Rev3 mutant cell line (AID 743014). Note: nearly all actives have a fitted effect of over 55% in size. Note: potency is the fitted concentration of half-maximal effect.
A short description of test [11]: qHTS assay to identify small molecule antagonists of the androgen receptor (AR) signaling pathway - cell viability counter screen (AID 743033; note: nearly all actives have a fitted effect of over 45% in size).
Test [12] deals with Androgen receptor (Homo sapiens) (UniProt P10275). Nature of the test: qHTS assay to identify small molecule antagonists of the androgen receptor (AR) signaling pathway (AID 743035; active = well fitted inhibition curve with a large enough effect in the signal ratio in the repeat runs, not every such curve was filed as active; the % refers to the signal ratio). A digest of the protocol:
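Fluorescence from a beta-lactamase FRET substrate (LiveBLAzer B/G, 2 h, room temperature) measured inhibition of R1881-stimulated signaling in GeneBLAzer AR-UAS-bla HEK293 cells exposed to compound for 16 h at 37C.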

For test [13] the target is unchanged. Nature of the test: qHTS assay to identify small molecule agonists of the androgen receptor (AR) signaling pathway using the MDA cell line (AID 743040; note: nearly all actives have a fitted effect of over 20% in size). In short, it runs like this:
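MDA-kb2 breast carcinoma cells stably carrying an MMTV-driven luciferase reporter (AR- and GR-responsive) were seeded and held 5 h at 37C, 0% CO2, then exposed to compounds in DMSO for 16 h. Luminescence was read 30 min after ONE-Glo addition.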

For test [14] the target is unchanged. Nature of the test: qHTS assay to identify small molecule antagonists of the androgen receptor (AR) signaling pathway using the MDA cell line (AID 743042; note: nearly all actives have a fitted effect of over 55% in size). A digest of the protocol:
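MDA-kb2 cells (human breast carcinoma, stably carrying an MMTV-luciferase reporter responsive to AR and GR) were plated at 3,000 cells/well and preincubated 5 hr at 37C, then given compound plus R1881 agonist for 16 h. ONE-Glo luminescence was read.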

Test [15] can be described thus: qHTS assay to identify small molecule antagonists of the thyroid receptor (TR) signaling pathway - cell viability counter screen (AID 743064). Note: nearly all actives have a fitted effect of over 50% in size. Note: potency is the fitted concentration of half-maximal effect. In short, it runs like this: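 Viability of T3-stimulated (1 nM final) GH3.TRE-Luc cells is measured by CellTiter-Fluor fluorescence after 23.5 h compound exposure at 37 °C plus 30 min reagent incubation.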
Test [16] in a line: qHTS assay for identifying genotoxic compounds that show differential cytotoxicity against isogenic chicken DT40 cell lines with known DNA damage response pathways - wild type cell line (AID 743012). Note: nearly all actives have a fitted effect of over 60% in size. Note: potency is the fitted concentration of half-maximal effect. A digest of the protocol: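 Wild type DT40, 300 cells/well, ~0.5 h settle at 37 C/5% CO2; compounds in DMSO added by pintool; 40 h at 37 C/5% CO2; CellTiter-Glo, 30 min RT; luminescence.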

The nature of test [17]: qHTS assay for identifying genotoxic compounds that show differential cytotoxicity against isogenic chicken DT40 cell lines with known DNA damage response pathways - Rad54/Ku70 mutant cell line (AID 743015). Note: nearly all actives have a fitted effect of over 60% in size. Note: potency is the fitted concentration of half-maximal effect.
The nature of test [18]: qHTS assay to identify small molecule antagonists of the androgen receptor (AR) signaling pathway using the MDA cell line - cell viability counter screen (AID 743041; note: nearly all actives have a fitted effect of over 45% in size). In short, it runs like this:
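MDA-kb2 AR-luc human breast carcinoma cells (MMTV-luciferase, AR/GR responsive) were treated with compounds plus R1881 agonist for 16 h at 37 °C. Viability was read as CellTiter-Fluor fluorescence in the same wells as the reporter assay.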

The target of test [19] is Glucocorticoid receptor (Homo sapiens) (UniProt P04150). Put plainly: qHTS assay to identify small molecule agonists of the glucocorticoid receptor (GR) signaling pathway (AID 720691; active = well fitted activation curve with a large enough effect in the signal ratio in the repeat runs, not every such curve was filed as active; the % refers to the signal ratio). In short, it runs like this: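 Fluorescence intensity from LiveBLAzer B/G FRET substrate (2 h, room temperature) reports beta-lactamase expression driven by the glucocorticoid response element in GR-bla HeLa cells after 18 h compound exposure at 37 C.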

The structures appear in SMILES notation. Unmarked numbers belong to inactive results. Inconclusive results are not listed. The source made the active and inactive calls. Unless noted, calls come from the whole dose curve; as a rule, active = well fitted curve in the direction sought with a large enough effect in the repeat runs; inconclusive = weak or mixed curves; inactive = no such curve, though single readings can be large; an effect the other way counts as inactive or inconclusive.
% is set by controls: 0 for no effect and ±100 for the full control effect.

Sequence of Glucocorticoid receptor (Homo sapiens) (P04150 whole entry, looked up): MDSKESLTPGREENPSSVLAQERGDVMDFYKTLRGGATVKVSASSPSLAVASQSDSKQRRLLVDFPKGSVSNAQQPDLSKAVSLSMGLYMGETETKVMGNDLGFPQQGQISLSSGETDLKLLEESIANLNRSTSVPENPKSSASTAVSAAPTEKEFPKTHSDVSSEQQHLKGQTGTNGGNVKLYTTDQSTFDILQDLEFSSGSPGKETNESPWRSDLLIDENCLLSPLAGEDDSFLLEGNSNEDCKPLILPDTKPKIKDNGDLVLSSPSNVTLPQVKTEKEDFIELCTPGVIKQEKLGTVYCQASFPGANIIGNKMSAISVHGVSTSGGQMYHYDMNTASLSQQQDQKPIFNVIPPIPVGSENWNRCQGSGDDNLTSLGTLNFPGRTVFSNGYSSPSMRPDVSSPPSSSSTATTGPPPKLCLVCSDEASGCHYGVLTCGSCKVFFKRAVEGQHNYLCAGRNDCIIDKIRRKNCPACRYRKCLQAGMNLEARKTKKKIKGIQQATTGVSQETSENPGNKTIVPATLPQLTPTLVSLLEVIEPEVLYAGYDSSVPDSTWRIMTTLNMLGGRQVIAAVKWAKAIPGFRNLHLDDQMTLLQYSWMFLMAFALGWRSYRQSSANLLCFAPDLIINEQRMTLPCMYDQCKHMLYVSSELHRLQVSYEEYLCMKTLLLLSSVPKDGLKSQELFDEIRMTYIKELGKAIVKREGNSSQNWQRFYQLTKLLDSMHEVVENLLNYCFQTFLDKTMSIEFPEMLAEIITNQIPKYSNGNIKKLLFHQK
Sequence of Androgen receptor (Homo sapiens) (P10275 whole entry, looked up): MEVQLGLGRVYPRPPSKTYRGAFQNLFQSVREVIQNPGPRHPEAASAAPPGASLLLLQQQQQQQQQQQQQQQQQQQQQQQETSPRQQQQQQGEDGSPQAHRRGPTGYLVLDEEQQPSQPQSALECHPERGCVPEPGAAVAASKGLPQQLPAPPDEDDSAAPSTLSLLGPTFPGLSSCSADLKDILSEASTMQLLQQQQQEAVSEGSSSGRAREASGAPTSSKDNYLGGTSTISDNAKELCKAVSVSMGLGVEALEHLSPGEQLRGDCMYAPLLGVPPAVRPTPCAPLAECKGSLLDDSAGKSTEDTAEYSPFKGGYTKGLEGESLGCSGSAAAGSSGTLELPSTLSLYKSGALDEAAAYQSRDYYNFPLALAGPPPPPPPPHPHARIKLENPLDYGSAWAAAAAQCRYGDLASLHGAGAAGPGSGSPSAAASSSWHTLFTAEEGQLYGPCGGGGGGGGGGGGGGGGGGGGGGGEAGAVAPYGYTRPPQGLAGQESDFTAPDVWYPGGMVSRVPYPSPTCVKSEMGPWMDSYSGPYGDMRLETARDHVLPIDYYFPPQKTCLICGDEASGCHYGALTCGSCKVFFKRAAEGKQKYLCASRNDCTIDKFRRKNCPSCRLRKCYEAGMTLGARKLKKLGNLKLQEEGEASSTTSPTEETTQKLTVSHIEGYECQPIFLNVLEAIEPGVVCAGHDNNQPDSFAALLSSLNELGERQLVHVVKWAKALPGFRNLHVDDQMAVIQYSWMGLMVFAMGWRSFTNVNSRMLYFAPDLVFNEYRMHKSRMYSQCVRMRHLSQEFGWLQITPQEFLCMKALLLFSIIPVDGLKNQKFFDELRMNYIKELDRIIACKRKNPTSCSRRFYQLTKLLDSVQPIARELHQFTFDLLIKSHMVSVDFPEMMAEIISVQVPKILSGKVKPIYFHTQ

For the compound `O=C1CCN(c2ccccc2)N1`, the result in test [1], in test [2], in [3], in [4], in test [5] and in test [6] was inactive. Moreover, the compound was classed as inactive in [7], in [9], in test [11] and in test [14]. Also, the Potency result in test [8], in test [12], in test [13] and in test [15] was “inactive” throughout. For the same compound, in [10], the Potency is 68.8 µM (active).
For `CC(=O)N(CC(O)CN(C(C)=O)c1c(I)c(C(=O)NCC(O)CO)c(I)c(C(=O)NCC(O)CO)c1I)c1c(I)c(C(=O)NCC(O)CO)c(I)c(C(=O)NCC(O)CO)c1I` (stereo not given), the fluorescence, % of fluorescein in test [1] is -0.0222% [at 18.6 µM]. For the same compound, the fluorescence, % of fluorescent control in [2] was 0.0333% [at 18.6 µM]; in test [3], -0.132% [at 18.6 µM]; in test [5], -0.0088% [at 18.6 µM]; in [7], -0.0121% [at 18.6 µM]. Besides, the fluorescence, % of Rose Bengal in [4] is 0.365% [at 18.6 µM]. Further, the fluorescence, % of fluorescein control in test [6] is 0.0651% [at 18.6 µM]. The Potency result in [8], in [16], in [10], in test [17] and in test [18] was “inactive” in each case. Further, in test [9], the outcome was inactive.
Regarding `CCCCNCCCC`, the compound was called inactive in test [1], in [2], in [3], in test [4], in [5] and in [6]. In addition, the Potency result in test [19], in [8], in [16], in test [10], in test [17] and in test [18] was “inactive” throughout. For the same compound, in test [15], the Potency entry is “inactive”.
As for `OCC(CBr)(CBr)CBr`, the result in [1], in test [2], in test [3], in test [4], in [5] and in test [6] was inactive. The compound was classed as inactive in test [7] and in test [9]. The Potency result in test [19], in test [8], in test [16], in test [10], in test [17] and in test [18] was “inactive” throughout. The Potency result in test [15] was “inactive”.
`CC(C)Nc1nc(N)nc(Cl)n1`: the compound was classed as inactive in [1], in test [2], in test [3], in test [4], in test [5] and in test [6]. For the same compound, the outcome in test [7] and in test [11] was inactive. For the same compound, the Potency result in test [19], in [8], in test [10], in test [17] and in test [18] was “inactive” in each case.
Turning to `COC(=O)c1ccc2cc(C(=O)OC)ccc2c1`, the fluorescence, % of fluorescein in test [1] was -0.0047% [at 18.6 µM]. Besides, the fluorescence, % of fluorescent control in [2] was -0.109% [at 18.6 µM]; in test [3], 0.0914% [at 18.6 µM]; in [5], -0.114% [at 18.6 µM]; in [7] it was 0.0678% [at 18.6 µM]. Besides, the fluorescence, % of Rose Bengal in test [4] was 0.0402% [at 18.6 µM]. Further, the fluorescence, % of fluorescein control in test [6] was -0.0122% [at 18.6 µM]. The Potency entry in test [19], in [8], in [10], in test [17], in test [18] and in test [15] was “inactive” throughout. Moreover, the compound was called inactive in [9] and in test [11].
Consider `CCN(O)CC`, for which the result in test [1], in test [2], in test [3], in test [4], in test [5] and in [7] was inactive. In addition, the call in test [9] and in test [11] was inactive. The Potency entry in test [16], in test [10], in test [17], in test [18] and in test [15] was “inactive” each time.
Turning to `O=c1[nH]cnc2c1ncn2[C@@H]1O[C@H](CO)[C@@H](O)[C@H]1O`, the call in [1], in test [2], in test [3], in test [4], in test [5] and in test [6] was inactive. For the same compound, the outcome in [7] and in [11] was inactive. The Potency result in [19], in [8], in test [10], in test [17] and in test [15] was “inactive” each time.
In the case of `CC(=O)OC(C)OC(C)=O`, the compound was called inactive in [1], in test [2], in test [3], in test [4], in test [5] and in [6]. The call in test [7], in [11] and in [14] was inactive. Besides, the Potency entry in [8], in test [16], in [12], in test [13], in test [18] and in [15] was “inactive” in each case. Besides, in test [10], the Potency was 70.7 µM (active).
With `O=C(O)CN(CCN(CC(=O)O)CC(=O)O)CCN(CC(=O)O)CC(=O)O`, the compound was classed as inactive in [1], in test [2], in test [3], in test [4], in test [5] and in test [7]. The compound was called inactive in test [11]. Further, the Potency result in test [19] and in test [18] was “inactive” each time. The Potency is 18.8 µM (active) in [16], 26.6 µM (active) in test [10], 18.8 µM (active) in test [17] and 26.6 µM (active) in [15].
`CC1(C)S[C@@H]2[C@H](NC(=O)C(C(=O)O)c3ccccc3)C(=O)N2[C@H]1C(=O)O` (stereo not given in full): the outcome in test [1], in test [2], in [3], in test [4], in test [5] and in test [9] was inactive. Further, the Potency entry in [19], in test [8], in test [16], in test [17], in test [18] and in test [15] was “inactive” throughout.
With `C[C@]12CCC(=O)C=C1CC[C@@H]1[C@@H]2CC[C@@]2(C)[C@H]1CC[C@]2(O)C(=O)CO`, the compound was classed as inactive in [1], in [2], in [3], in test [4], in test [5] and in test [6]. For the same compound, the compound was classed as inactive in test [7], in test [9] and in [11]. The Potency in test [8] was 0.338 µM (active). The Potency entry in test [18] and in [15] was “inactive” each time.
Turning to `CN1[C@@H]2CC[C@H]1CC(OC(=O)c1c[nH]c3ccccc13)C2` (stereo not given in full), the outcome in test [1], in test [2], in test [3], in [4], in test [5] and in test [6] was inactive. The call in test [7], in test [9] and in [11] was inactive. Also, the Potency entry in test [10] and in test [17] was “inactive” in each case. Also, the Potency in test [15] is 23.7 µM (active).
Regarding `CC1=C(CC(=O)O)c2cc(F)ccc2/C1=C\c1ccc(S(C)(=O)=O)cc1`, the compound was called inactive in test [1], in [2], in [3], in test [4], in test [5] and in test [6]. For the same compound, the outcome in [7] and in [14] was inactive. Further, the Potency result in [16], in test [10], in test [17], in test [12], in [13] and in [18] was “inactive” in each case. Also, the Potency result in test [15] is “inactive”.
As to `O=C(O)c1cccc(Cl)c1Cl`, the outcome in test [1], in test [2], in [3], in [4], in test [5] and in test [6] was inactive. Besides, the compound was called inactive in test [9] and in test [11]. Moreover, the Potency entry in test [19], in test [8], in test [16], in test [10], in [17] and in test [18] was “inactive” in each case. Moreover, the Potency result in test [15] is “inactive”.

The values above are taken from PubChem BioAssay (Tox21).
